The full list was thinned out, with hits kept by preference.
LmPK inh: blocks Leishmania mexicana pyruvate kinase activity | Q27686 | purified LmPK, Kinase-Glo ATP luminescence, 1 h | Potency, µM (titrated, usually from 57.5 µM), without a hit: top-dose activity change, negative = inhibition, actives largely listed as inhibitors | 290,000 tested, 0.37% active | AID 1721; note: potency is the fitted concentration of half-maximal effect; % is set by controls: 0 for no effect and ±100 for the full control effect
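Pyruvate kinase activity monitored as ATP production (luciferase luminescence). Conditions: 0.1 nM enzyme, 0.5 mM PEP, 0.1 mM ADP, 1 h, RT; normalized against uninhibited and no-enzyme wells.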
FBPA Giardia inh: inhibitors of Giardia lamblia fructose-1,6-bisphosphate aldolase | Potency, µM (top dose mostly 59.6 µM), inactives show at the highest dose activity, negative = inhibition, actives largely listed as inhibitors | purified Giardia FBPA | 290,000 tested, 0.71% active | AID 2451 | A8B2U2; note: potency is the fitted concentration of half-maximal effect; % is set by controls: 0 for no effect and ±100 for the full control effect; nearly all actives have a fitted effect of over 55% in size
Target sequence (A8B2U2 whole entry, looked up): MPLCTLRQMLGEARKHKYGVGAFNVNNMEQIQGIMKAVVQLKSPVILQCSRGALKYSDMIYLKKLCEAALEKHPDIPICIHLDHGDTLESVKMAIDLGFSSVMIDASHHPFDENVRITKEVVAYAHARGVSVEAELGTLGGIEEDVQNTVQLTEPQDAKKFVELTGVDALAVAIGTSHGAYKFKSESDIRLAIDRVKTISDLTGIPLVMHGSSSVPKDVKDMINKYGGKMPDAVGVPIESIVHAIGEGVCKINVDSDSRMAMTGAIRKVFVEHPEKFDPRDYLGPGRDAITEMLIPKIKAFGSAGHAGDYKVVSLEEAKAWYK
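Giardia FBPA (40 nM reagent) was preincubated 10 min at RT with compound (up to 57.5 uM final), then substrate plus GAPDH/TPI/NAD/arsenate coupling system with diaphorase/resazurin was added; resorufin fluorescence (525/598 nm) was read after 20 min.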
Shiga toxin inh: blocks Shiga toxin action in Vero cells. Vero cells, Shiga toxin protein synthesis inhibition reporter. inhibition, % at 38.7 µM. 290,000 tested, 9.2% active. AID 2315; in the data active = inhibition mostly above about 28%, no sharp cut-off; inactive = mostly below about 43%; note: 0% is about no effect
CHX counter: affects cycloheximide protein synthesis inhibition readout, counter-screen. cell reporter, cycloheximide protein synthesis inhibition counterscreen. max response, %. 300,000 tested, 12% active. AID 2314; in the data active = max response mostly above about 13%, no sharp cut-off; inactive = mostly below about 14%; note: read at 38.3 µM for the half of the compounds with a filed dose; 0% is about no effect
RE007 growth inh: less growth of the S. pombe RE007 Vpr strain; Potency, µM (highest dose often 92.2 µM), for the others: at the highest dose activity change, negative = less growth, usual class: inhibitors; 360,000 tested, 0.21% active; S. pombe RE007 Vpr strain, BacTiter-Glo ATP luminescence, 24 h; active = well fitted falling curve with a large enough effect; inconclusive = small, poorly fitted or top-dose-only effect; inactive = no such curve, though single readings can be large or run the other way; note: potency is the fitted concentration of half-maximal effect; % is set by controls: 0 for no effect and ±100 for the full control effect; nearly all actives have a fitted effect of over 50% in size
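Fission yeast strain RE007, carrying one chromosomally integrated HIV-1 vpr copy, was seeded at OD 0.01 in PMG+AL medium with 23 nL pinned compound. After 24 h at 30 °C and 99% humidity, viability was read by BacTiter-Glo luminescence.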
TbPYK inhibitor: inhibitors of Trypanosoma brucei pyruvate kinase; Q57TT1; TbPYK enzyme, Kinase-Glo Plus ATP luminescence, 45 min; Potency, µM (highest dose often 76.8 µM), for inactives: at the highest dose activity, negative = inhibition, usual class: inhibitors; 410,000 tested, 0.12% active; AID 624173; note: potency is the fitted concentration of half-maximal effect; % is set by controls: 0 for no effect and ±100 for the full control effect; nearly all actives have a fitted effect of over 50% in size
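Luminescent Kinase-Glo Plus end-point after 45 min room-temperature reaction of T. brucei pyruvate kinase started with 130 uM ADP (final). Buffer TEA 50 mM pH 7.2 with KCl, MgCl2, BSA, Tween-20; titration-based qHTS with fitted concentration-effect curves.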
Numbers without * were called inactive; ? = inconclusive; · = no result given; [ ] = another dose, or the depositor's remark. Unless noted, calls come from the whole dose curve; as a rule, active = well fitted curve in the direction sought with a large enough effect; inconclusive = small, poorly fitted or top-dose-only effect, or another doubt; inactive = no such curve, though single readings can be large; an effect the other way counts as inactive or inconclusive.

SMILES	LmPK inh	FBPA Giardia inh	Shiga toxin inh	CHX counter	RE007 growth inh	TbPYK inhibitor
CC(=O)O[C@@H]1[C@@H](O)C2OC3C=C(C)C(=O)[C@@H](O)[C@]3(CO)C1(C)C21CO1 (stereo partly specified)	·	-1%	-11	-10	·	·
CC(C)(C)SCCNC(=O)c1ccc(Cl)c([N+](=O)[O-])c1	7%	2%	98*	27*	13%	20%
CCc1ccc(N(C(=O)c2ccco2)C(C(=O)NC2CCCC2)c2ccncc2)cc1 (stereo unspecified)	-4%	8%	74*	15*	-1%	1%
O=C(NCc1ccc(F)cc1)c1nc(-c2cccs2)no1	-1%	0%	26	1	-25%	1%
COc1ccccc1CNC(=O)CCCc1nnc2n(CC(C)C)c(=O)c3sccc3n12	·	·	·	·	·	-5%
Cc1ccccc1-n1c([C@@H]2C[C@H]2c2ccccc2)n[nH]c1=S	11µM*	3%	-9	-2	-6%	?
COCc1cc(C)nc(SCC(=O)Nc2ccc(C)c(C)c2)c1C#N	3%	10%	98*	44*	-3%	6%
CC(=O)Nc1nonc1NC(=O)c1ccc(C(C)(C)C)cc1	1%	2%	58*	20*	-5%	2%
COc1cc(Cl)ccc1OCc1cc(C(=O)N[C@H]2CCCCNC2=O)no1	-8%	·	62*	36*	3%	-3%
O=C(Nc1ccccc1)c1cc(Cl)nc2ccccc12	2%	1%	7	-6	0%	3%
Cc1sc2ncnc(Nc3ccc(O)cc3)c2c1C	-4%	-12%	10	6	-15%	-2%
O=C(Cn1c2ncccc2c(=O)n1-c1ccccc1)NCc1ccccc1Cl	·	·	·	·	·	-5%
Cc1ccc(NS(=O)(=O)c2ccc(-c3cc(C)no3)cc2)c(Br)c1	·	·	·	·	·	1%
Cc1ccc(N=c2sc(C)c(C)n2C)cc1	-7%	-11%	80*	70*	-24%	6%
COc1ccccc1NC(=O)CCCC(=O)OCC(=O)c1ccc(F)cc1	-1%	·	3	2	-11%	-14%
CCC(=O)[C@]12O[C@@]3(C4C(=O)OCCC41)N(Cc1ccccc1)C(C)=C(C(=O)OC)C(c1ccccc1)N3C2=O (stereo partly specified)	·	-1%[12.9 µM]	·	·	·	·
COc1ccc(-c2nc3cc(NC(=O)Cc4ccc(OC)c(OC)c4)ccc3o2)cc1	6%	-3%	34*	25*	-13%	-1%
Cc1ccc(NC(=O)CSc2nc(=O)n(Cc3ccco3)c3c2CCC3)cc1F	·	·	·	·	·	-4%
Cc1ccc(C)c(NC(=O)C2COc3ccccc3O2)c1 (stereo unspecified)	-6%	8%	11	14*	-9%	-17%
COC(=O)c1cc2ccsc2n1Cc1cc(=O)n2ccccc2n1	2%	-28%	74*	28*	-7%	-5%
COc1ccc(OCc2ccc(C(=O)O)cc2)cc1	-3%	26%	60	18*	19%	0%
CN1C(=O)NC(=O)/C(=C/c2ccc([N+](=O)[O-])s2)C1=O	-16%	?	-2	-3	?	14µM*
CC(=O)C1=C(c2ccc(Cl)cc2)N(C(C)=O)n2c(nnc2C2CCCCC2)S1	·	·	·	·	·	0%
CC(C)CNS(=O)(=O)c1ccc(C(=O)Nc2ccc3c(c2)OCCO3)cc1	-3%	-5%	97*	54*	-4%	3%
[O-][n+]1c2c(nn1-c1ccccc1)/C(=N/O)CCC2	-7%	5%	-4	2	7%	-5%
SMILES	LmPK inh	FBPA Giardia inh	Shiga toxin inh	CHX counter	RE007 growth inh	TbPYK inhibitor
Cc1ccc(C=C2C=C(c3ccccc3)OC2=O)cc1	·	·	·	·	-11%	5%
Cc1cc(C)c2c(CC(=O)Nc3ccc(F)cc3)coc2c1	·	·	·	·	·	-4%
CCOC(=O)c1n[nH]c2ccccc12	2%	1%	-29	-2	2%	-4%
COc1ccc(Cn2c(=O)c3oc4ccccc4c3n(Cc3ccc(F)cc3)c2=O)cc1	·	·	·	·	·	-3%
O=C(COC(=O)c1c(F)cccc1F)c1ccc[nH]1	-10%	0%	82*	38*	-14%	-2%
Cn1c(C(=O)NCCN2CCOCC2)cc2sccc21	0%	-1%	72	36	-5%	1%
COc1cc(/C=N/NC(=O)c2cc(C)oc2C)ccc1OCc1ccccc1	1%	-3%	46	0	-15%	1%
C/C(CC(=O)Nc1cc(C)ccn1)=N\NC(=O)C(=O)Nc1cccc(C)c1	-4%	-1%	32	26*	6%	-15%
COc1ccc2nc(NC(=O)c3cc(C)oc3C)sc2c1	25µM*	-4%	36*	18*	?	-23%
CCCCN1C(=O)c2[nH]nc(-c3ccccc3O)c2C1c1ccc(OCc2ccccc2)cc1 (stereo unspecified)	·	·	·	·	·	6%
CCOC(=O)N1CCN(C(=O)c2cc(COc3ccc(Cl)cc3OC)on2)CC1	-12%	·	-6	-2	-6%	3%
COCCn1c(=O)c(-c2ccc(Cl)cc2)nc2cnc(Nc3ccccc3)nc21	·	7%	·	·	·	·
O=C(CSc1nc2ccccc2[nH]1)N1CCCCC1	-13%	-11%	63*	47*	-9%	2%
COc1ccc(N2CC(=O)N(c3ccccc3)C2=S)cc1	2%	1%	32	27*	·	-14%
CC#CCOCC/C=C1/c2ccccc2C(OC)C1C (stereo unspecified)	·	-1%[12.9 µM]	·	·	·	·
C/C(=N\NC(=O)c1ccccc1)c1ccc(N2CCOCC2)cc1	-1%	-5%	54*	58*	11%	2%
c1ccc(-c2noc(CSc3nc4ccccc4o3)n2)cc1	2%	-5%	56	17	-5%	-3%
COc1ccc(-c2nc3ccccc3o2)cc1NC(=O)c1cccc2c(Cl)cccc12	·	·	·	·	·	0%
CCOC(=O)c1ccccc1NC(=O)C1COc2ccccc2O1 (stereo unspecified)	5%	7%	-13	-6	-17%	-3%
c1ccc(C(c2ccccc2)c2ccn[nH]2)cc1	-6%	17%	61*	19*	6%	3%
O=[N+]([O-])c1cccc(S(=O)(=O)N/N=C\c2ccc3c(c2)OCO3)c1	1%	?	75*	43*	-5%	3%
COc1ccc(C2C=C(C)Nc3nc4ccccc4n32)cc1 (stereo unspecified)	-2%	2%	111*	43*	45%	6%
O=C(N/N=C/c1cccc(OC(=O)c2ccco2)c1)c1ccc(F)cc1	3%	-2%	26*	64*	2%	-5%
COc1ccc(S(=O)(=O)N/N=C(/C)c2ccco2)cc1	-13%	·	130*	56*	7%	0%
CCOC(=O)C1CCN(C2=C(NS(=O)(=O)c3ccc(Br)cc3)C(=O)c3ccccc3C2=O)CC1	-8%	?	5	16*	-19%	-11%
CN(C(=O)COC(=O)c1n[nH]c(=O)c2ccccc12)c1ccccc1	·	·	·	·	11%	5%

Bioassay records from PubChem BioAssay.
